Reference: PubChem BioAssay (NCI)
The panel holds about 83,000 compounds, 20% with a hit somewhere; the sample as a whole holds those more often.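 A percent growth of 40 corresponds to 60% growth inhibition; 0 means no net growth; -100 means all cells died. Active threshold: below 10.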 Values without a mark were called inactive. Calls of active or inactive are those of the source.

tested on: HL-60(TB) leukemia; test: NCI-60 one-dose screen, 48 h (100 = growth as untreated, 0 = no growth, -100 = all killed); conditions: 10 µM unless noted

Row | SMILES | growth
1 | CCN(CC)CCCNc1nc(C)cc(Nc2ccc3nc(C)cc(N)c3c2)n1 | 106%
2 | COc1cccc(-c2cc(-c3cccs3)c(C#N)c(=O)[nH]2)c1 | 102%
3 | CC(Oc1ccc(C(=O)NS(=O)(=O)C(C)(C)C)cc1C(F)(F)F)c1ccc(Oc2ccccc2)cn1 (stereo not given) | 72.2%
4 | CCOc1cc(CNc2ccc(N3CCOCC3)c(C(=O)O)c2)ccc1OC | 106%
5 | COc1cc(C2CC(c3cc(OC)c(OCCCOc4ccc(-n5c(/C=C/c6ccccc6)nc6ccccc6c5=O)cc4)c(OC)c3)=NO2)cc(OC)c1OC (stereo not given) | 119%
6 | ClC1(Cl)C2CCCCCCC21 (stereo not given) | 106%
7 | O=C(Nc1ccc(Cl)cc1)c1cc2ccccc2cc1OP(=O)(O)O | 37.3%
8 | COC1C[C@H](O[C@@H]2C[C@H](O[C@@H]3C[C@H](O[C@@H]4C(=O)c5c(cc6cc(O[C@H]7C[C@@H](O[C@H]8C[C@@H](O)[C@H](O)C(C)O8)[C@H](O)C(C)O7)c(C)c(O)c6c5O)C[C@H]4C(OC)C(=O)[C@@H](O)[C@@H](C)O)OC(C)[C@H]3O)OC(C)[C@@H]2O)OC(C)[C@@H]1O (stereo not given in full) | -0.253% (active)
9 | COc1ccccc1S(=O)Nc1ccccc1 (stereo not given) | 91.5%
10 | CC[C@@H](C(=O)[C@H](C)[C@H](O)[C@@H](C)[C@H]1O[C@H]([C@@H](CC)C(=O)O)CC[C@H]1C)C1O[C@]2(C=C[C@@H](O)[C@]3(CC[C@@](C)([C@H]4CC[C@](O)(CC)[C@H](C)O4)O3)O2)[C@H](C)C[C@@H]1C (stereo not given in full) | -36.8% (active)
11 | S=C(Nc1ccc(-c2nc(N3CCOCC3)c3cccn3n2)cc1)Nc1cccnc1 | 59.9%
12 | N#Cc1cccc(F)c1 | 76.2%
13 | c1ccc2cc3nc4cc5ccccc5cc4nc3cc2c1 | 90.5%
14 | O=C1C=C(C(O)c2ccc(O)cc2)C(=O)c2ccccc21 (stereo not given) | 98.4%
15 | COc1cc(-c2nnc(-c3c(-c4ccc(F)cc4)nc4ccccn34)o2)cc(OC)c1OC | 102%
16 | CCOC(=O)C1(Cc2ccccc2)CCN(Cc2cccc(OC)c2O)CC1 | -11.6% (active)
17 | COc1cc(CNCCN2C(=O)c3ccc4c5c(ccc(c35)C2=O)C(=O)N(CCNCc2cc(OC)c(OC)c(OC)c2)C4=O)cc(OC)c1OC | -48.7% (active)
18 | CCCCN(CCCC)CCc1c(C)cc(C)c(CCN(CCCC)CCCC)c1O | 7.15% (active)
19 | CS(=O)(=O)c1ccc(C(=O)N/N=C/c2ccccc2O)cc1 | 6.35% (active)
20 | CN1CCN(c2ccc(NC(=O)c3nc4ccc5[nH]ncc5c4c4c3CCCC4)cc2C(F)(F)F)CC1 | 28%
21 | Cc1ccc(C2C=C(c3ccc(Cl)cc3)N=C3SC=CN32)c(Br)c1 (stereo not given) | 104%
22 | O=C(Nc1ccc(Nc2ccncc2)cc1)c1ccc(Nc2ccnc3ccc([N+](=O)[O-])cc23)cc1[N+](=O)[O-] | 88.8%
23 | C/C(=N/NC(=O)Cn1c2ccccc2c2ccncc21)c1cccs1 | 83.5%
24 | Cc1ccc(N2CCN(C(C)C(N)=O)CC2)cc1 (stereo not given) | 158%
25 | CCN(CC)CCCCCCNc1cc(OC)cc2cccnc12 | -57.3% (active)
